40 compounds from PubChem BioAssay (NCI) can be followed below.

Compounds without any hit were thinned out: in the full panel of roughly 83,000, 20% have a hit.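 Each cell line was grown in a 96-well plate and treated with one concentration of compound for 48 hours. Values below 10 were considered active.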 A number with no mark means an inactive call. Calls of active or inactive are those of the source.

The subject of this assay is MOLT-4 leukemia. Put plainly: NCI-60 one-dose screen, 48 h (100 = growth as untreated, 0 = no growth, -100 = all killed). The conditions noted are these: 10 µM. The protocol: Growth inhibition of the MOLT-4 human tumor cell line is measured as a screen for anti-cancer activity. Cells are grown in 96 well plates and exposed to the test compound for 48 hours. Compounds are tested at a single concentration, which is 10^-5 M for most compounds. The reported endpoint is percent growth (GI% or GIPRCNT), where numbers from 0 - 100% represent growth inhibition, and numbers from -100% - 0 represent cell death. For example, a value of 40 represents 60% growth inhibition. A value of 0 means no net growth occurred over the course of the experiment. A value of -40 indicates 40% of cells at the beginning of the experiment died by the end of the experiment. A value of -100 means all cells are dead at the end of the experiment.
NCI-60 Human Tumor Cell Lines Screen was performed using the standard one-dose NCI protocol, which is described in more detail at https://dtp.cancer.gov/discovery_development/nci-60/default.htm.
Compounds with GIPRCNT values below 10 were considered active. Activity score was based on GIPRCNT using the following formula: […]
Score is 0 for GIPRCNT values of 100 or above, 50 for GIPRCNT values of 0, and 100 for GIPRCNT values of -100.
Consider `C(CCCC1=NCCO1)CCCC1=NCCO1`, for which the growth was 105%.
Regarding `COc1ccc2c(c1)sc1nc(-c3ccccc3)c(-c3ccsc3)n12`, the growth was 36.4%.
In the case of `N=C(N)c1ccc(-c2ccc(-c3cccs3)s2)s1`, the growth was -55.7% (active).
In the case of `CSc1nc(=O)n(Cc2ccc(F)cc2)c(=O)n1Cc1ccc(C)cc1`, the growth was 92.4%.
As for `CN(C)CCN1C(=O)c2cccc3c(-c4ccc5ncn(C6CCCCC6)c5c4)ccc(c23)C1=O`, the growth was -18.7% (active).
In the case of `CC(C)N(CCNc1nc(C(Cl)(Cl)Cl)nc2cc(Cl)ccc12)C(C)C`, the growth was -21.4% (active).
In the case of `CC(C)=CCc1ccc(O)c(=O)cc1C(C)C` it was 8.5% (active); in that of `N#CCCN1C/C(=C/c2ccccc2)C(=O)/C(=C/c2ccccc2)C1`, 4.56% (active); in that of `CC(=O)c1cc(Br)ccc1O`, 101%.
In the case of `Nc1c(C(=O)Nc2cccc(F)c2)sc2nc3c(cc12)C(=O)CCC3`, the growth is 66.3%.
Turning to `CC(=O)n1c(-c2ccc(Cl)c(Cl)c2)cn(-c2ccc(Cl)cc2)c1=O`, the growth was 18.4%.
In the case of `CS(=O)(=O)Nc1ccc(Nc2c3ccccc3nc3cc(N)ccc23)cc1`, the growth is 5.41% (active).
Take `COc1ccc(OC)c(NC(=O)c2sc3nc4c(cc3c2N)C(=O)CCC4)c1`: the growth is 93.1%.
`CN(C)CCN=c1nc2c(c(N)n1-c1ccccc1)c(=S)n(-c1ccccc1)c(=S)n2-c1ccccc1`: the growth was 3.92% (active).
In the case of `Nc1c(C(=O)Nc2cccc(Br)c2)sc2nc3c(cc12)C(O)CCC3` (stereo not given) it was 14%; in that of `NC(=S)N=Nc1c(O)c2ccccc2c2ccccc12`, 100%; in that of `C/C(=N\Nc1nc2ccccc2s1)c1ccncn1`, 2.87% (active).
`COc1cc2cc3c(nc2cc1OC)CCN3Cc1ccc(NC(=O)Nc2ccc(F)cc2F)cc1`: the growth was 58.9%.
Take `COc1ccc(-c2nn(-c3cccc(NC(=O)c4cccc(C(F)(F)F)c4)c3)cc2-c2ccncc2)cc1Cl`: the growth is 24%.
Turning to `Nc1nccc(Nc2ccccc2)n1`, the growth is 96.3%.
Consider `COc1cc(Cl)cc(-c2nn(-c3cccc(NC(=O)c4ccc(N5CCOCC5)c(C(F)(F)F)c4)c3)cc2-c2ccncc2)c1`, for which the growth is 38.3%.
For the compound `CC/C(C)=C(\C)C(=O)O`, the growth is 101%.
In the case of `COc1cc(-c2cc(/C=C/C(=O)c3ccc(Cl)c(Cl)c3)[nH]n2)cc(OC)c1OC` it was 54.4%; in that of `Cc1cccc(Cl)c1NC(=O)c1ccc2nc(NC(=O)NC3CCN(C)CC3)sc2c1`, 77.9%; in that of `COc1ccc2c(c1)C(=O)c1c-2c(=O)n(CCCN(C)C)c2cc(OC)c(OC)cc12`, 13.8%.
Regarding `CSc1nn(-c2ccccc2)c2ncnc(Oc3ccc(C)cc3)c12`, the growth is 94.9%.
In the case of `Cc1cc(N(CCCNc2ccnc3cc(Cl)ccc23)Cc2ccc3c(c2)OCO3)nc(N2CCOCC2)n1` it was -15.9% (active); in that of `OCC1OC(n2cnc3c(N/N=C\c4ccccn4)ncnc32)C(O)C1O` (stereo not given), 21%.
Take `O=C(c1cccs1)c1ccccc1Cc1ccccc1`: the growth is 92.5%.
In the case of `O=C1NC(=O)c2ncccc21`, the growth was 106%.
Regarding `O=C1OCC2=C1C(c1cccc(Cl)c1)c1cc3c(cc1N2CCO)CCC3` (stereo not given), the growth is 13.7%.
As for `COc1ccc(-c2nsc3c2NC(=O)CC3c2ccc(F)cc2)cc1` (stereo not given), the growth was 21.7%.
Consider `O=C(/C=C/c1cc2ccccc2[nH]c1=O)c1ccc2c(c1)OCO2`, for which the growth was 66%.
With `COc1cc(NC(=O)c2sc3nc4c(cc3c2N)C(O)CCC4)cc(OC)c1` (stereo not given), the growth is 63.1%.
On to `O=C(Nc1ccccc1)Nc1cccc(-n2cc(-c3ccncc3)c(-c3ccc(O)c(Cl)c3)n2)c1`, for which the growth is 38.3%.
Regarding `COc1cc2c(cc1OC)N(CCO)C1=C(C(=O)OC1)C2c1ccc(Cl)c(Cl)c1` (stereo not given), the growth is 73.7%.
Take `COc1ccc(CN2CCC(N3CCCC3=O)c3cc(Cl)ccc32)cc1` (stereo not given): the growth is 83%.
As for `CS(=O)(=O)Nc1cccc(-c2cc(-c3ccccc3Cl)c(C#N)c(N)n2)c1`, the growth was 24.6%.
In the case of `Cn1c([N+](=O)[O-])cnc1/C=C1\Oc2ccc(Cl)cc2C1=O`, the growth is -1.82% (active).
For `COc1ccc(/C=C/C(=O)Nc2ccc(-c3nc4ccc(F)cc4s3)cc2)cc1`, the growth is 71.8%.
